{
  "source": "PubChem BioAssay",
  "note": "Values without a mark were called inactive. Results filed as inconclusive are left out. Active and inactive are the calls of the source. Rule as the data show it, unless noted: active = fluorescence slope change above about 50%; inconclusive = mostly about 31% to 49%; inactive = weaker than that.",
  "data": [
    {"biological_target": "ATP-dependent translocase ABCB1 (Homo sapiens) (UniProt P08183)", "sequence (P08183 whole entry, looked up)": "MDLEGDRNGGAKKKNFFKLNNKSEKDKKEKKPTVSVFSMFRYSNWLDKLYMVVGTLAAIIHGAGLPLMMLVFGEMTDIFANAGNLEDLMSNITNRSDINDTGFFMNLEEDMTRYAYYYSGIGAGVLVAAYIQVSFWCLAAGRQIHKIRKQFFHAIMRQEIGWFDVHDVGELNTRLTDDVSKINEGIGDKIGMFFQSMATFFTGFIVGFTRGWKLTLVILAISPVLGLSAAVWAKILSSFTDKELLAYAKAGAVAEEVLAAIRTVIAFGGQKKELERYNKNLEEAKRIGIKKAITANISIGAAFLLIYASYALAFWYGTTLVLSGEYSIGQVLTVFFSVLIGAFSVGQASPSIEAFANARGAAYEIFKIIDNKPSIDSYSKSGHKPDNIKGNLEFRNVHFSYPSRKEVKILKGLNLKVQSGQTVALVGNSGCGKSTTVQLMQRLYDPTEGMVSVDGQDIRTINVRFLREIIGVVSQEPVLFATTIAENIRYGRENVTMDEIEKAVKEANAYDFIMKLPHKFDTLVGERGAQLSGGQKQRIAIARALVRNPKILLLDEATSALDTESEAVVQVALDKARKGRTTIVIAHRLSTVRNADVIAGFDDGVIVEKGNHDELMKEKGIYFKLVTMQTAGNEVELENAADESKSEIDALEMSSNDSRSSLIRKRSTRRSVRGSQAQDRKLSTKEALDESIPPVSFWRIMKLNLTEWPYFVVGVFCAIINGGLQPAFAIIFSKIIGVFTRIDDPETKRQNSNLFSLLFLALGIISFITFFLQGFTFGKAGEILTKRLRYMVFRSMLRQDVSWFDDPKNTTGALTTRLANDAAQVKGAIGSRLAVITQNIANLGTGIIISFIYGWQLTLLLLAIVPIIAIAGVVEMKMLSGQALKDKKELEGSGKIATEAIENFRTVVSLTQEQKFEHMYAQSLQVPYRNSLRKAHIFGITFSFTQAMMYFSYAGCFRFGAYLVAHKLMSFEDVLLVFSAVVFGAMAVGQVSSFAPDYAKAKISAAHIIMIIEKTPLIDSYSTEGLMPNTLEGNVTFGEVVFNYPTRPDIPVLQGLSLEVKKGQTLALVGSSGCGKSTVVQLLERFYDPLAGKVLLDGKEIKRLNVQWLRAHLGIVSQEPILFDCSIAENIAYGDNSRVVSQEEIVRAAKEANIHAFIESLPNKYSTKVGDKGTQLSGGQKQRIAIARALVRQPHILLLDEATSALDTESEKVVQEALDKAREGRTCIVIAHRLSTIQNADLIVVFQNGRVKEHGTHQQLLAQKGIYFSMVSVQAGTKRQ", "experiment": "P-glycoprotein substrate transport blockade – cell-based (AID 377)", "details": "MDR1-expressing cells, fluorescent substrate accumulation slope; hits give high values; concentration not given here", "values": [
      {"smiles": "CN1CCC2=C[C@@H](O)C3OC(=O)c4cc5c(cc4C3[C@H]21)OCO5", "note": "(stereo partly drawn)", "fluorescence slope change": "1.8%"},
      {"smiles": "C=C[C@@H]1CN2CCC1C[C@@H]2[C@@H](O)c1ccnc2ccccc12", "note": "(stereo partly drawn)", "fluorescence slope change": "13.4%"},
      {"smiles": "CN1[C@@H]2CCC[C@H]1CC(=O)C2", "fluorescence slope change": "53.5% (active)"},
      {"smiles": "CC1OC(OC2/C=C/C=C/C=C/C=C/CC/C=C/C=C/[C@H](C)[C@@H](O)[C@@H](C)[C@H](C)OC(=O)CC(O)CC(O)CC(O)CCC(O)C(O)C[C@]3(O)CC(O)C(C(=O)O)C(C2)O3)C(O)C(N)C1O", "note": "(stereo partly drawn)", "fluorescence slope change": "108% (active)"},
      {"smiles": "COc1cc2c(cc1O)C1Cc3ccc(OC)c(O)c3CN1CC2", "note": "(stereo not drawn)", "fluorescence slope change": "144% (active)"},
      {"smiles": "CC(=O)O[C@@H]1CC(O[C@@H]2C(C)OC(O[C@@H]3C(C)OC(OC4CCC5(C)C(CCC6C5CC(O)C5(C)C(C7=CC(=O)OC7)CCC65O)C4)C[C@H]3O)C[C@H]2O)OC(C)[C@H]1OC1OC(CO)[C@@H](O)[C@@H](O)[C@@H]1O", "note": "(stereo partly drawn)", "fluorescence slope change": "3%"},
      {"smiles": "NCCC(O)C(=O)NC1CC(N)C(OC2OC(CN)C(O)[C@H](O)[C@@H]2N)[C@H](OC2O[C@H](CO)[C@@H](O)[C@@H]2O)[C@@H]1O", "note": "(stereo partly drawn)", "fluorescence slope change": "51.6% (active)"},
      {"smiles": "CCN1C[C@]2(COC)CC[C@H](O)[C@@]34C5C[C@H]6C(OC)C5[C@](O)(C[C@H]6OC)C(O)(C(OC)C23)[C@@H]14", "note": "(stereo partly drawn)", "fluorescence slope change": "-9.9%"},
      {"smiles": "CCOC(=O)NC1=C(N2CC2)C(=O)C(NC(=O)OCC)=C(N2CC2)C1=O", "fluorescence slope change": "17.2%"},
      {"smiles": "CN(CC(=O)O)/C(N)=N/P(=O)(O)O", "fluorescence slope change": "63.4% (active)"},
      {"smiles": "C=C1C2C[C@@]3(C4CC5C6(C3C[C@@H]2O)[C@@H](O)CC[C@@]5(C)CN(CC)[C@H]46)[C@@H]1O", "note": "(stereo partly drawn)", "fluorescence slope change": "24.6%"},
      {"smiles": "C[C@H](N)[C@@H](O)c1ccc(O)c(O)c1", "fluorescence slope change": "17.7%"},
      {"smiles": "CCC1C2CC3[C@@H]4N(C)c5ccccc5[C@]45CC(C2[C@H]5O)N3[C@@H]1O", "note": "(stereo partly drawn)", "fluorescence slope change": "67.5% (active)"},
      {"smiles": "CC[C@H](CO)NC(=O)[C@@H]1C=C2c3cccc4[nH]cc(c34)C[C@H]2N(C)C1", "fluorescence slope change": "0.6%"},
      {"smiles": "CC[C@@H](C)C(=O)O[C@H]1[C@H](O)[C@H]2[C@@H](CN3C[C@@H](C)CC[C@H]3[C@@]2(C)O)C2C[C@]34O[C@@]5(O)[C@@H](OC(=O)C(C)(O)CC)CC[C@@]3(C)[C@@H]5[C@@H](OC(C)=O)[C@@H](OC(C)=O)[C@H]4[C@@]21O", "note": "(stereo partly drawn)", "fluorescence slope change": "24.2%"},
      {"smiles": "COC(C)C(O)(C(=O)OCC1=CCN2CC[C@H](O)[C@@H]12)C(C)C", "note": "(stereo partly drawn)", "fluorescence slope change": "29%"},
      {"smiles": "CO[C@@H]1C=C2CCN(C)[C@@H]2C2c3cc4c(cc3C(=O)OC21)OCO4", "note": "(stereo partly drawn)", "fluorescence slope change": "12.6%"},
      {"smiles": "CN1[C@@H](C[C@@H](O)c2ccccc2)CCC[C@H]1C[C@H](O)c1ccccc1", "fluorescence slope change": "85.7% (active)"},
      {"smiles": "C[C@@H]1CCC2[C@H](C)C3CC[C@@]4(O)[C@@H]5CC(=O)[C@H]6CC(=O)CC[C@]6(C)C5C[C@H]4[C@@H]3CN2C1", "note": "(stereo partly drawn)", "fluorescence slope change": "16.8%"},
      {"smiles": "COc1cc(C(=O)OC2CC3CCC(C2)N3C)ccc1O", "note": "(stereo not drawn)", "fluorescence slope change": "5.8%"},
      {"smiles": "CN(C)Cc1c[nH]c2c(OCc3ccccc3)cccc12", "fluorescence slope change": "61.1% (active)"},
      {"smiles": "CCN(CC)C(=O)N[C@H]1C=C2c3cccc4[nH]cc(c34)C[C@H]2N(C)C1", "fluorescence slope change": "136% (active)"},
      {"smiles": "C=C(C)[C@@H]1[C@H]2OC(=O)[C@@H]1[C@]1(O)C[C@H]3O[C@]34C(=O)OC2[C@]14C", "note": "(stereo partly drawn)", "fluorescence slope change": "18.3%"},
      {"smiles": "CN1CCc2cc3c(c4c2C1Cc1ccccc1-4)OCO3", "note": "(stereo not drawn)", "fluorescence slope change": "11.3%"},
      {"smiles": "CCN1C[C@]2(COC)CC[C@H](OC)[C@]34C5C[C@@H]6[C@@H](OC)CC7(OCO[C@]7([C@H]13)[C@@H](O)C24)C5[C@H]6OC", "note": "(stereo partly drawn)", "fluorescence slope change": "13%"},
      {"smiles": "CCN1C[C@]2(C)CC[C@H](O)C34C5C[C@H]6C(O)C5[C@](O)(C[C@@H]6OC)C(CC32)[C@@H]14", "note": "(stereo partly drawn)", "fluorescence slope change": "-10.1%"},
      {"smiles": "C=C(C(=O)OC1CC2[C@@H]3O[C@@H]3[C@@H](C1)N2C)c1ccccc1", "note": "(stereo partly drawn)", "fluorescence slope change": "4.6%"},
      {"smiles": "C#C[C@]1(O)CCC2C3CCC4=CC(=O)CC[C@]4(C)C3CC[C@@]21C", "note": "(stereo partly drawn)", "fluorescence slope change": "63.9% (active)"},
      {"smiles": "NCC1OC(OC2C(N)CC(N)C(O)C2O)C(N)C(O)C1O", "note": "(stereo not drawn)", "fluorescence slope change": "14.1%"},
      {"smiles": "C=C[C@]12CN(C)C3C4COC(CC41)[C@]1(C(=O)Nc4ccccc41)[C@@H]32", "note": "(stereo partly drawn)", "fluorescence slope change": "13.5%"}
    ]},
    {"test_system": "not listed separately", "experiment": "compounds altering circadian rhythm period length – cell-based, LOPAC library, luminescence reporter (AID 2774; call rule not given here;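 also: values are relative to mean of DMSO wells on each plate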)", "details": "circadian reporter cells, at 7 µM, actives lie on both sides", "units": {"period change": "h"}, "values": [
      {"smiles": "COc1cc(CC(C)N)c(OC)cc1I", "note": "(stereo not drawn)", "period change": -0.11},
      {"smiles": "CCN(CC)C(=O)N[C@H]1C=C2c3cccc4[nH]cc(c34)C[C@H]2N(C)C1", "period change": 0.33},
      {"smiles": "CCCn1c(C)c(C(=O)c2ccc3ccccc3c2)c2ccccc21", "period change": -0.02}
    ]},
    {"test_system": "not listed separately", "experiment": "compounds altering viability of human ES cells (AID 493140; call rule not given here;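 also: cells exposed to compounds for four days before counting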)", "details": "human embryonic stem cell survival screen; hits give high values", "values": [
      {"smiles": "CN1CCC2=C[C@@H](O)C3OC(=O)c4cc5c(cc4C3[C@H]21)OCO5", "note": "(stereo partly drawn)", "survival": 6.42},
      {"smiles": "CC1OC(OC2/C=C/C=C/C=C/C=C/CC/C=C/C=C/[C@H](C)[C@@H](O)[C@@H](C)[C@H](C)OC(=O)CC(O)CC(O)CC(O)CCC(O)C(O)C[C@]3(O)CC(O)C(C(=O)O)C(C2)O3)C(O)C(N)C1O", "note": "(stereo partly drawn)", "survival": 8.92},
      {"smiles": "COc1cc2c(cc1O)C1Cc3ccc(OC)c(O)c3CN1CC2", "note": "(stereo not drawn)", "survival": 1.58},
      {"smiles": "NCCC(O)C(=O)NC1CC(N)C(OC2OC(CN)C(O)[C@H](O)[C@@H]2N)[C@H](OC2O[C@H](CO)[C@@H](O)[C@@H]2O)[C@@H]1O", "note": "(stereo partly drawn)", "survival": 4.17},
      {"smiles": "CCN1C[C@]2(COC)CC[C@H](O)[C@@]34C5C[C@H]6C(OC)C5[C@](O)(C[C@H]6OC)C(O)(C(OC)C23)[C@@H]14", "note": "(stereo partly drawn)", "survival": 4},
      {"smiles": "C=C1C2C[C@@]3(C4CC5C6(C3C[C@@H]2O)[C@@H](O)CC[C@@]5(C)CN(CC)[C@H]46)[C@@H]1O", "note": "(stereo partly drawn)", "survival": 5.92},
      {"smiles": "CCC1C2CC3[C@@H]4N(C)c5ccccc5[C@]45CC(C2[C@H]5O)N3[C@@H]1O", "note": "(stereo partly drawn)", "survival": 5.33},
      {"smiles": "CC[C@@H](C)C(=O)O[C@H]1[C@H](O)[C@H]2[C@@H](CN3C[C@@H](C)CC[C@H]3[C@@]2(C)O)C2C[C@]34O[C@@]5(O)[C@@H](OC(=O)C(C)(O)CC)CC[C@@]3(C)[C@@H]5[C@@H](OC(C)=O)[C@@H](OC(C)=O)[C@H]4[C@@]21O", "note": "(stereo partly drawn)", "survival": 6.33},
      {"smiles": "COC(C)C(O)(C(=O)OCC1=CCN2CC[C@H](O)[C@@H]12)C(C)C", "note": "(stereo partly drawn)", "survival": 1.33},
      {"smiles": "CC/C=C\\C[C@@H](/C=C/C=C\\C/C=C\\C/C=C\\CCCC(=O)O)OO", "survival": 90.4},
      {"smiles": "CCN(CC)C(=O)N[C@@H]1CC2c3cccc4[nH]cc(c34)CC2N(C)C1", "note": "(stereo partly drawn)", "survival": 2.5},
      {"smiles": "CO[C@@H]1C=C2CCN(C)[C@@H]2C2c3cc4c(cc3C(=O)OC21)OCO4", "note": "(stereo partly drawn)", "survival": 4.75},
      {"smiles": "CCC(C)C1OC2(C=CC1C)CC1CC(CC=C(C)C(OC3CC(OC)C(OC4CC(OC)C(O)C(C)O4)C(C)O3)C(C)C=CC=C3COC4C(O)C(C)=CC(C(=O)O1)C34O)O2", "note": "(stereo not drawn)", "survival": 3.5},
      {"smiles": "COc1cc(C(=O)OC2CC3CCC(C2)N3C)ccc1O", "note": "(stereo not drawn)", "survival": 1.67},
      {"smiles": "CCCCC[C@@H](/C=C/C=C\\CCCCCCCCCC(=O)O)OO", "survival": 112},
      {"smiles": "CCN(CC)C(=O)N[C@H]1C=C2c3cccc4[nH]cc(c34)C[C@H]2N(C)C1", "survival": 19.8},
      {"smiles": "C=C(C)[C@@H]1[C@H]2OC(=O)[C@@H]1[C@]1(O)C[C@H]3O[C@]34C(=O)OC2[C@]14C", "note": "(stereo partly drawn)", "survival": 4},
      {"smiles": "CCN1C[C@]2(COC)CC[C@H](OC)[C@]34C5C[C@@H]6[C@@H](OC)CC7(OCO[C@]7([C@H]13)[C@@H](O)C24)C5[C@H]6OC", "note": "(stereo partly drawn)", "survival": 6.42},
      {"smiles": "CC(=O)O[C@@H]1CC(O[C@@H]2C(C)OC(O[C@@H]3C(C)OC(OC4CC[C@@]5(C)[C@H](CC[C@]6(C)[C@]5(C)C[C@@H](O)[C@]5(C)[C@@H](C7=CC(=O)OC7)CC[C@@]56O)C4)C[C@H]3O)C[C@H]2O)OC(C)[C@H]1OC1OC(CO)[C@@H](O)[C@@H](O)[C@@H]1O", "note": "(stereo partly drawn)", "survival": 0.333},
      {"smiles": "CCN1C[C@]2(COC)CC[C@H](O)C34C5C[C@@H]6C(OC)C[C@@](O)(C5[C@H]6OC(C)=O)[C@@H](CC32)[C@@H]14", "note": "(stereo partly drawn)", "survival": 21.1},
      {"smiles": "CCN1C[C@]2(C)CC[C@H](O)C34C5C[C@H]6C(O)C5[C@](O)(C[C@@H]6OC)C(CC32)[C@@H]14", "note": "(stereo partly drawn)", "survival": 6.75},
      {"smiles": "C#C[C@]1(O)CCC2C3CCC4=CC(=O)CC[C@]4(C)C3CC[C@@]21C", "note": "(stereo partly drawn)", "survival": 10.7},
      {"smiles": "CCCCCCCCCCCCCCC[C@@H](O)[C@@H](N)COP(=O)(O)O", "survival": 93.8},
      {"smiles": "CC(C)C(C(=O)OC(C#N)c1cccc(Oc2ccccc2)c1)c1ccc(Cl)cc1", "note": "(stereo not drawn)", "survival": 79},
      {"smiles": "C=C[C@]12CN(C)C3C4COC(CC41)[C@]1(C(=O)Nc4ccccc41)[C@@H]32", "note": "(stereo partly drawn)", "survival": 4}
    ]}
  ]
}
